Reference: the supplement of paper PMC6411743
± gives the standard deviation of the averaged measurements. The full data set covers some 6,200 targets. This sample favours those with the largest changes.

Each target was assayed with Nc1ncnc2c1ncn2[C@@H]1O[C@H](COP(=O)(O)OP(=O)(O)NP(=O)(O)O)[C@@H](O)[C@H]1O [adenylyl imidodiphosphate] (assay: NP40-soluble protein abundance relative to vehicle (solubility fold change) (ratio); higher = more soluble protein in presence of AMP-PNP). Settings: concentration: 10mM.
In short: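 Jurkat crude lysate (Dounce-homogenised) was treated with eight concentrations from 0.1 to 10 mM for 10 min at room temperature, then 3 min at 37 °C. It was solubilised with 0.8% NP40 and benzonase (60 min, 4 °C) and ultracentrifuged, and the supernatant was TMT-labelled for LC-MS/MS. Intensities were vsn-normalised, and the value is the fold change against the NP40-processed vehicle per replicate, from three independent experiments.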

UniProt Q9NYF8, sequence (Q9NYF8 whole entry, one chain of several): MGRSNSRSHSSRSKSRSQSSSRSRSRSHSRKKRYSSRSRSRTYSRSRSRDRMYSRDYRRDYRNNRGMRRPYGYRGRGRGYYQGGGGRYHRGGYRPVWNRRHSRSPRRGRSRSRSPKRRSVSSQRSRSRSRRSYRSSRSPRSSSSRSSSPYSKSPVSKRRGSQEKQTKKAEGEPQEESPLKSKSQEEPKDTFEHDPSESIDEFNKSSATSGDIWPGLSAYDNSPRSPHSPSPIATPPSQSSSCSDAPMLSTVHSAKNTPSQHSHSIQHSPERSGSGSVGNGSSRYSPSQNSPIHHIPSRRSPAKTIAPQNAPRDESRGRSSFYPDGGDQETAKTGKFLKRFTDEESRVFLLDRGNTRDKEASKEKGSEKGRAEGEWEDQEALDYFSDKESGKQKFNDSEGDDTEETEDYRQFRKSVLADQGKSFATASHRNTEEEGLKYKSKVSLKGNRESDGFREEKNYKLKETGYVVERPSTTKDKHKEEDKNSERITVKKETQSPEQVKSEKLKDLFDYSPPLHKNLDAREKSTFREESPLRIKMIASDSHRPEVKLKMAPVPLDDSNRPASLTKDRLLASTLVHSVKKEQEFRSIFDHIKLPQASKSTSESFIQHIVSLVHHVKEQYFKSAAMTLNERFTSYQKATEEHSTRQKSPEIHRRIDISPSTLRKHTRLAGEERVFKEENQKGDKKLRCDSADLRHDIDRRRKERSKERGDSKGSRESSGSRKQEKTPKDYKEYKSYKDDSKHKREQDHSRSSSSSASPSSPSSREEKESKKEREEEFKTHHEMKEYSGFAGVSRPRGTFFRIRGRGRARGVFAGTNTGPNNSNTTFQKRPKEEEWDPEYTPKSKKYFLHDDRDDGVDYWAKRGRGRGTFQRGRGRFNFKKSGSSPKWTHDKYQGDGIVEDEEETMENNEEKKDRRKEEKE
UniProt Q9NPB8, sequence (Q9NPB8 whole entry, one chain of several): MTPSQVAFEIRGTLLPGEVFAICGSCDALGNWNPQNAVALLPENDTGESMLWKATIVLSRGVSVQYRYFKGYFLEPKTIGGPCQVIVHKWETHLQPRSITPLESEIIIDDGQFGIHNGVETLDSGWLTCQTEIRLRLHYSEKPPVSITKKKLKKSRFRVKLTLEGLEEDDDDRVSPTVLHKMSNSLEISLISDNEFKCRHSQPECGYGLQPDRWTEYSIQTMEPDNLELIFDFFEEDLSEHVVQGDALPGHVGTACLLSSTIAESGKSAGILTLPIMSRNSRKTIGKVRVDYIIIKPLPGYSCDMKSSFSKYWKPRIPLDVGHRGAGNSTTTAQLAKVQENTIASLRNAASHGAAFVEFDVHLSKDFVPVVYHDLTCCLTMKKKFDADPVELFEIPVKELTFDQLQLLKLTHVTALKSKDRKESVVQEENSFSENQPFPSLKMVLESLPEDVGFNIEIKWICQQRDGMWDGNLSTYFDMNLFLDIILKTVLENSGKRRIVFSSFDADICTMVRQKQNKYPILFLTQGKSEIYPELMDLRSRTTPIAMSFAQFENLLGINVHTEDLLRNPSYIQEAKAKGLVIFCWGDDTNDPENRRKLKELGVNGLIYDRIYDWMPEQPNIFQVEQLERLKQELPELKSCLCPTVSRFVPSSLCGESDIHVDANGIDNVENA
UniProt Q9UM21, sequence (Q9UM21 whole entry): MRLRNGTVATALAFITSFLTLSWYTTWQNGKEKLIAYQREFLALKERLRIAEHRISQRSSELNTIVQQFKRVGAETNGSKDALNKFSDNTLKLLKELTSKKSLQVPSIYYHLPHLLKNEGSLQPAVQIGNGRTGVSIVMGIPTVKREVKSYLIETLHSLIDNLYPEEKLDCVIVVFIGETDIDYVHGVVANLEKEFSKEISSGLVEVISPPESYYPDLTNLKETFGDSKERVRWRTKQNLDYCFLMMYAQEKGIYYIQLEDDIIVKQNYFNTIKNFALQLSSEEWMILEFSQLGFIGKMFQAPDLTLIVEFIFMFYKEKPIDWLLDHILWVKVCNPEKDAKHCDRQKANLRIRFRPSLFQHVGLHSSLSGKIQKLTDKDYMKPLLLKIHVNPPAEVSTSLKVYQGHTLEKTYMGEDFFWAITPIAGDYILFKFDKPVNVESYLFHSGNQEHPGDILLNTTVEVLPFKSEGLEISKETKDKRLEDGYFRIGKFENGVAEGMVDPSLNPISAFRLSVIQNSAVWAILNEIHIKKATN
UniProt Q9NRB3, sequence (Q9NRB3 whole entry): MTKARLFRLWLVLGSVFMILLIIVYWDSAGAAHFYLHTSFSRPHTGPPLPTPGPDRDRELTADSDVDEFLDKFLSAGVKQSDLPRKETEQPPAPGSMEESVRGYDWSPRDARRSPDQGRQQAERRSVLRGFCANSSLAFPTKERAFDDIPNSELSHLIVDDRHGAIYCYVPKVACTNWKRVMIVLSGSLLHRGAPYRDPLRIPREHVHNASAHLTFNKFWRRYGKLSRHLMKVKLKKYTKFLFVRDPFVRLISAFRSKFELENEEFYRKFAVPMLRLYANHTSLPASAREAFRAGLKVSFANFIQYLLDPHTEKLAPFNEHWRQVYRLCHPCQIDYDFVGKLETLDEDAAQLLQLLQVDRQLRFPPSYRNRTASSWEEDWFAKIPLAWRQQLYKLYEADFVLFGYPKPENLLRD
UniProt Q9Y462, sequence (Q9Y462 whole entry): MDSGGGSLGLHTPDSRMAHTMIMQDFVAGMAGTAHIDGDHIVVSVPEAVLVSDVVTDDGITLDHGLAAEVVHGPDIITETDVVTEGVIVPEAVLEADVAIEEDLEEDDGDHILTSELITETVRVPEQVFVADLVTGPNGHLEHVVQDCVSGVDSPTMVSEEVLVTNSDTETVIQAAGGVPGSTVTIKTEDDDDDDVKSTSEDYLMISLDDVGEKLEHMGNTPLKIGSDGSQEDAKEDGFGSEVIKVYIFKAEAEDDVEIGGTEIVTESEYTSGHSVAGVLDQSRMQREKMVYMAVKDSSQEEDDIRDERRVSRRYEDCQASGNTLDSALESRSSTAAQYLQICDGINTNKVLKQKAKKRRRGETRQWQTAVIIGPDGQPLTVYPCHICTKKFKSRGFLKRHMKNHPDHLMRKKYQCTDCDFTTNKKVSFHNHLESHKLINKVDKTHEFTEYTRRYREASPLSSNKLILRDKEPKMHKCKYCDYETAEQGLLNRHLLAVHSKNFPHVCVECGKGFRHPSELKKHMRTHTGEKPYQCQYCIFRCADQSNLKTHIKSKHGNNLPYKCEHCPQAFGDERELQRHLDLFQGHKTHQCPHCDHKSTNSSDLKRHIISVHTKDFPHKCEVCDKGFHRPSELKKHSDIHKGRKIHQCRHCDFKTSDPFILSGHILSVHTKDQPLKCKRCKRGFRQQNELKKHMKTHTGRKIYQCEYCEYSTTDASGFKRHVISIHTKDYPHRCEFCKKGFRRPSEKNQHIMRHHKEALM
UniProt Q9Y5Y5, sequence (Q9Y5Y5 whole entry): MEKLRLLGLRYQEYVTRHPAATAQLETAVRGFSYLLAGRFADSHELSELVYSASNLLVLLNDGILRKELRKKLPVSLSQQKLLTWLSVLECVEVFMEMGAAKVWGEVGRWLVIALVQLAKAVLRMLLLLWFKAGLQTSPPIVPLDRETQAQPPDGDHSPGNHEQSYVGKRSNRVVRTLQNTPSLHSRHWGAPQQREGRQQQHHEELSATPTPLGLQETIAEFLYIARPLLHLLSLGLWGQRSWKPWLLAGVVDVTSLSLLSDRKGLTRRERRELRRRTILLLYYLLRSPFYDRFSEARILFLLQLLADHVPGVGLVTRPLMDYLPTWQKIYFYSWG
UniProt Q9ULX3, sequence (Q9ULX3 whole entry): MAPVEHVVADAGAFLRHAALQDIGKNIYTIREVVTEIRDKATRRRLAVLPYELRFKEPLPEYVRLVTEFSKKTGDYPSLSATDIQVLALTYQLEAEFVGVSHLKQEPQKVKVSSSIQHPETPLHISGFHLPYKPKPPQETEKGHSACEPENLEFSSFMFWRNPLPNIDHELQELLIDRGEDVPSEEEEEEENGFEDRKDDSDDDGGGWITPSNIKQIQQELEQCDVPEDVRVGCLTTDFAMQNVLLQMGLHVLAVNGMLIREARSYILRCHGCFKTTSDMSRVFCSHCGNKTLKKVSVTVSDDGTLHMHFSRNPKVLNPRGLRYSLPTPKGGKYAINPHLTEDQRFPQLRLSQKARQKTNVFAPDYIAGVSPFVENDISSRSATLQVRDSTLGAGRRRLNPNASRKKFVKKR
UniProt Q9GZR2, sequence (Q9GZR2 whole entry): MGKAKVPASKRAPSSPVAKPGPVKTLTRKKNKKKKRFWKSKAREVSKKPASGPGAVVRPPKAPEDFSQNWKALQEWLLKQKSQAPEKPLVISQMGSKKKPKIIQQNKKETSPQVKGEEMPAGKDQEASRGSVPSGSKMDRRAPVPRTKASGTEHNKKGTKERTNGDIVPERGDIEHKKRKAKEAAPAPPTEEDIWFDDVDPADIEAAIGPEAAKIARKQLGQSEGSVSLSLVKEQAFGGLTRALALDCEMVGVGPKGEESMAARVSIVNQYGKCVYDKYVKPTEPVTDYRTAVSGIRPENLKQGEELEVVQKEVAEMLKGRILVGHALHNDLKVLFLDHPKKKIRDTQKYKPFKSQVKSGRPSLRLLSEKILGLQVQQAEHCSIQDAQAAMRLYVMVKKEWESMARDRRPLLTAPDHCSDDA
UniProt Q9NXR1, sequence (Q9NXR1 whole entry, one chain of several): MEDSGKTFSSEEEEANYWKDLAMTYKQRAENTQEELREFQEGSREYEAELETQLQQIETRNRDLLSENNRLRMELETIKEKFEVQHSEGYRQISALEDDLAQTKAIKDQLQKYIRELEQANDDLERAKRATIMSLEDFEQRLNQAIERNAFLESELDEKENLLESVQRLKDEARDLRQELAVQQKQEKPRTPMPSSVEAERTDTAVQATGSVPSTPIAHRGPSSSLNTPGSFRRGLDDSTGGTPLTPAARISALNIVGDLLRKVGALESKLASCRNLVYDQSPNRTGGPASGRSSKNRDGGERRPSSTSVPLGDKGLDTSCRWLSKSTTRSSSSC
UniProt Q9BPZ3, sequence (Q9BPZ3 whole entry, one chain of several): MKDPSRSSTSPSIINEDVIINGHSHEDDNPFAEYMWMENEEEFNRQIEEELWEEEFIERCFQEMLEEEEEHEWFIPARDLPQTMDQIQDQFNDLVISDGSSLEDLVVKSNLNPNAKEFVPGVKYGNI

Target	NP40-soluble protein abundance
NSMCE4A (UniProt Q9NXX6)	0.941 ± 0.09
UniProt Q9NXR1|Q9NXR1-2|X5DR54	0.9852 ± 0.0096
SORT1 (UniProt Q99523)	1.03 ± 0.047
MOV10 (UniProt Q9HCE1)	0.889 ± 0.12
C9orf78 (UniProt Q9NZ63)	0.939 ± 0.078
UniProt Q9Y520|Q9Y520-5|Q9Y520-7|E7EPN9|Q9Y520-4	1.41 ± 0.17
UniProt Q9Y5Y5|Q9Y5Y5-2	1.02 ± 0.052
UBAC1 (UniProt Q9BSL1)	0.933 ± 0.034
UniProt Q9UG63|Q9UG63-2	2.54 ± 0.26
ZNF48 (UniProt Q96MX3)	1.12 ± 0.059
UniProt Q9UL63|C9J7E8|Q9UL63-2	0.922 ± 0.12
DIDO1 (UniProt Q9BTC0)	1.36 ± 0.12
UniProt Q9Y2A7|Q9Y2A7-2	0.985 ± 0.026
RBM27 (UniProt Q9P2N5)	1.34 ± 0.16
UniProt Q9UM21	0.991 ± 0.023
UCK1 (UniProt Q9HA47)	1.01 ± 0.01
UniProt Q9Y462|Q9Y462-3	1.02 ± 0.013
UniProt Q96P48|Q96P48-3	0.882 ± 0.062
UniProt Q9UPT9|Q9UPT9-2	0.922 ± 0.02

Target	NP40-soluble protein abundance
ISCU (UniProt Q9H1K1)	0.958 ± 0.047
TPX2 (UniProt Q9ULW0)	1.39 ± 0.049
UniProt Q9GZY4	1.01 ± 0.051
CISD1 (UniProt Q9NZ45)	0.968 ± 0.051
CBX8 (UniProt Q9HC52)	1.39 ± 0.044
PNKP (UniProt Q96T60)	1.22 ± 0.079
REXO4 (UniProt Q9GZR2)	1.21 ± 0.051
UniProt Q9UKT4|Q9UKT4-2	1.02 ± 0.11
CHST12 (UniProt Q9NRB3)	1.011 ± 0.0063
UniProt Q9NYF8|Q9NYF8-2|Q9NYF8-3|E9PK91	1.43 ± 0.12
UniProt Q9NPB8|H0Y565	1.02 ± 0.019
HECA (UniProt Q9UBI9)	1.04 ± 0.024
UniProt Q9P2R7|Q9P2R7-2	0.969 ± 0.049
UniProt Q9BPZ3|D6R9Y1	0.9085 ± 0.0067
UniProt Q9NXK8|Q9NXK8-2	0.998 ± 0.024
UniProt Q9H668	0.963 ± 0.024
UniProt Q9P1W8|Q9P1W8-2	1.024 ± 0.0042
NOB1 (UniProt Q9ULX3)	1 ± 0.047
